Compounds without any hit were thinned out: in the full panel of roughly 83,000, 20% have a hit.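 Cell lines were cultured in 96-well plates, exposed to a single compound concentration, and assessed for percent growth 48 hours later.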 The source made the active and inactive calls. Rule for the calls: active = growth percent below 10; inactive = the rest.
Experiments:
Experiment in all cases: NCI-60 one-dose screen, 48 h (100 = growth as untreated, 0 = no growth, -100 = all killed)
Conditions in all cases: 10 µM unless noted
[1] = system: SK-MEL-2 melanoma
[2] = system: EKVX NSCLC
[3] = system: SN12C renal
[4] = system: UO-31 renal
[5] = system: ACHN renal
[6] = system: CAKI-1 renal
[7] = system: A498 renal
[8] = system: CCRF-CEM leukemia
[9] = system: MOLT-4 leukemia
[10] = system: RPMI-8226 leukemia
[11] = system: OVCAR-8 ovarian
[12] = system: OVCAR-5 ovarian
[13] = system: OVCAR-4 ovarian
[14] = system: SK-OV-3 ovarian
[15] = system: OVCAR-3 ovarian
[16] = system: HS 578T breast
[17] = system: NCI/ADR-RES ovarian
[18] = system: IGROV1 ovarian
[19] = system: SR leukemia

Measured: growth

COc1cc(/C=C/C(=O)N2CCN(C(=O)c3cc(OC)c(OC)c(OC)c3)CC2)ccc1OCCCN1C(=O)c2cccc3cccc(c23)C1=O
inactive: [1] 49.3% | [2] 114% | [3] 93.7% | [4] 42.1% | [5] 80.7% | [6] 72.9% | [7] 62.2% | [8] 27.1% | [9] 49.6% | [10] 21.6% | [11] 50.6% | [12] 107% | [13] 77.9% | [14] 121% | [15] 73.5% | [16] 38.6% | [17] 68.9%

COCN1CCC2N(COC)CCC3N(COC)CCC1N23 (centres undefined)
inactive: [1] 107% | [2] 108% | [3] 89.6% | [4] 107% | [5] 108% | [6] 102% | [7] 113% | [8] 104% | [9] 111% | [10] 118% | [11] 99% | [12] 103% | [13] 110% | [14] 101% | [18] 126% | [15] 116% | [16] 124% | [17] 108%

O=C1/C(=C\c2cccnc2)SC(=S)N1CCc1ccc(O)cc1
inactive: [1] 66.5% | [2] 64.7% | [3] 18.4% | [4] 37.4% | [5] 29.4% | [6] 30.5% | [7] 85.1% | [8] 23.9% | [9] 68.6% | [10] 16.7% | [12] 58.8% | [13] 64% | [14] 96.4% | [18] 62.9% | [15] 35.7% | [16] 74.7% | [17] 47.9%

O=C(c1ccccc1)N1N=C(c2ccccc2)CC1c1nnc2n(Cc3ccccc3)c(=O)c3c4c(sc3n12)CCCC4 (centres undefined)
inactive: [1] 77.6% | [2] 102% | [3] 120% | [4] 84.4% | [5] 99.8% | [6] 99.3% | [7] 114% | [9] 88.8% | [10] 91.6% | [11] 106% | [12] 133% | [13] 108% | [14] 106% | [15] 112% | [16] 109% | [17] 118%
active: [19] -16.1%

O=C1/C(=C\c2c[nH]c3ccccc23)c2ccccc2N1c1c(Cl)cccc1Cl
inactive: [1] 15.8% | [4] 20.7% | [7] 19.2% | [8] 11.6% | [13] 25% | [14] 22.7% | [18] 23.9%
active: [2] -5.29% | [3] -29.6% | [5] 3.26% | [6] -38.6% | [9] -13.1% | [11] 8.34% | [12] -35.9% | [15] -27.8% | [16] -11.4% | [17] -8.2%

NS(=O)(=O)c1cnccc1Oc1cccc2cccnc12
inactive: [1] 107% | [2] 97.1% | [3] 99.4% | [4] 78.3% | [5] 102% | [6] 111% | [7] 99.1% | [9] 93% | [19] 86% | [10] 88.4% | [11] 54.1% | [12] 82.9% | [13] 118% | [14] 77.8% | [15] 113% | [16] 88.7% | [17] 107%

CC(=O)C(C)Cc1cc2c(cc1C)C(C)(C)CCC2(C)C (centres undefined)
inactive: [1] 94.8% | [2] 94.4% | [3] 103% | [4] 101% | [5] 104% | [6] 97.6% | [7] 108% | [8] 121% | [19] 131% | [10] 100% | [11] 101% | [12] 98.6% | [13] 104% | [14] 85.7% | [18] 114% | [15] 108% | [16] 102% | [17] 98.8%

COC(=O)CCC1=C(C)C2=NC1=CC1=NC(=CC3=NC(=Cc4[nH]c(/c(=C(/C)O)c4C)=C2)C(C(C)=O)=C3C)C(C)=C1CCC(=O)OC
inactive: [1] 102% | [2] 99.7% | [3] 97.8% | [4] 100% | [5] 103% | [6] 98.8% | [7] 90.1% | [8] 101% | [19] 111% | [10] 85.7% | [11] 100% | [12] 111% | [13] 107% | [14] 95.1% | [18] 108% | [15] 107% | [16] 89.1% | [17] 103%

Fc1ccc(CNc2c3ccccc3nc3ccccc23)cc1F
active: [7] 9.78%
inactive: [1] 89.4% | [2] 35.4% | [3] 29.7% | [4] 15.6% | [5] 19.3% | [6] 25.3% | [8] 41.5% | [19] 17% | [10] 26.9% | [12] 44.6% | [13] 35.4% | [14] 55.7% | [18] 22.8% | [15] 68.9% | [16] 64.8% | [17] 27.6%

Cc1c(C(=O)NC(Cc2ccccc2)C(O)C(=O)NCc2ccc(F)cc2)[nH]c2ccccc2c1=O (centres undefined)
inactive: [1] 108% | [2] 104% | [3] 107% | [4] 94% | [5] 107% | [6] 102% | [7] 107% | [8] 109% | [9] 93.6% | [10] 105% | [11] 103% | [12] 91% | [13] 107% | [14] 104% | [18] 103% | [15] 114% | [16] 99% | [17] 107%

NS(=O)(=O)c1ccc(-n2nc(C(=O)N/N=C\c3ccc(F)cc3)cc2-c2ccc(Cl)cc2)cc1
inactive: [1] 96.5% | [2] 75.1% | [3] 90.7% | [4] 62.4% | [5] 90% | [6] 60.6% | [7] 68.5% | [8] 103% | [9] 89.2% | [10] 104% | [11] 96.8% | [12] 103% | [13] 97.8% | [14] 93.5% | [18] 76.1% | [15] 99.8% | [16] 86% | [17] 106%

CC/C=C\C/C=C\C[C@H](O)C/C=C1/C(=O)C=C[C@@H]1C/C=C\CCCC(=O)O
inactive: [1] 23.2% | [2] 95.3% | [3] 16.9% | [4] 57% | [5] 60.2% | [6] 37.8% | [7] 96.6% | [12] 65.3% | [13] 47.4% | [14] 109% | [18] 63.1% | [16] 42.6% | [17] 31.3%
active: [9] 7.61% | [19] 6.21% | [10] 3.88% | [11] -4.92% | [15] 7.83%

O=[N+]([O-])c1ccc(OCCO)cc1
inactive: [1] 105% | [2] 92.8% | [3] 101% | [4] 86.2% | [5] 104% | [6] 93.1% | [7] 90.6% | [8] 96.2% | [19] 139% | [10] 101% | [11] 98.7% | [12] 97.1% | [13] 102% | [14] 103% | [18] 105% | [15] 99.9% | [16] 99.5% | [17] 97.8%

CCC1(C2CCCC2)NC(=O)NC1=O (centres undefined)
inactive: [1] 102% | [2] 105% | [3] 99% | [4] 87.4% | [5] 93.8% | [6] 100% | [7] 100% | [8] 87.8% | [9] 110% | [10] 91.3% | [11] 109% | [12] 80.5% | [13] 113% | [14] 112% | [18] 97.5% | [15] 111% | [16] 98.9% | [17] 109%

Cc1ccc(Cc2cnc(NC(=O)c3ccc4noc(-c5ccccc5)c4c3)s2)cc1
inactive: [1] 99.7% | [2] 79.1% | [3] 85.9% | [4] 81.9% | [5] 99% | [6] 78.2% | [7] 102% | [9] 90.2% | [19] 85% | [10] 79.3% | [11] 89.1% | [12] 105% | [13] 86.4% | [14] 108% | [18] 96.3% | [15] 107% | [16] 95.7% | [17] 92.5%

Cc1cccc(Cc2cnc(NC(=O)c3ccc4nnsc4c3)s2)c1
inactive: [1] 82.7% | [2] 87.4% | [3] 92.9% | [4] 78.5% | [5] 70.3% | [6] 60.2% | [7] 106% | [9] 90.2% | [19] 95.2% | [10] 76.4% | [11] 96.5% | [12] 84.4% | [13] 98.3% | [14] 91.8% | [18] 97.9% | [15] 104% | [16] 109% | [17] 90%

COc1ccc(/C=c2\nc3n(-c4ccccc4)c4nc5c6c(sc5c(=N)n4n-3c2=O)CCCC6)cc1
inactive: [1] 99.4% | [2] 67% | [3] 86.4% | [4] 49.5% | [5] 75.1% | [6] 72.9% | [7] 58.9% | [9] 56.3% | [19] 61.5% | [10] 80.1% | [11] 89.3% | [12] 104% | [13] 82% | [18] 61.4% | [15] 88.2% | [16] 85.6% | [17] 83.1%

— PubChem BioAssay (NCI)
